“And” between values parts separate entries of the source, which are not always exact repeats. Equal values may be shown once. Records with an inconclusive call do not appear. More than one record can exist for a structure, and the calls need not agree. The source made the active and inactive calls. Calls follow the shape of the dose curve; as a rule, active = well fitted inhibition curve with a large enough effect in the repeat runs; inconclusive = weak or mixed curves; inactive = no such curve, though single readings can be large or run the other way.
What follows are molecules tested against Androgen receptor (Homo sapiens) (UniProt P10275) (assay: qHTS assay to identify small molecule antagonists of the androgen receptor (AR) signaling pathway using the MDA cell line in the presence of 0.5 nM R1881 (AID 1259243; also: nearly all actives have a fitted effect of over 50% in size)). Conditions: MDA-kb2 MMTV-luciferase, R1881 0.5 nM, 16 h; series mostly up to 92.4 µM; activity, negative = inhibition: at the top concentration.
Androgen receptor (Homo sapiens), sequence (P10275 whole entry, looked up): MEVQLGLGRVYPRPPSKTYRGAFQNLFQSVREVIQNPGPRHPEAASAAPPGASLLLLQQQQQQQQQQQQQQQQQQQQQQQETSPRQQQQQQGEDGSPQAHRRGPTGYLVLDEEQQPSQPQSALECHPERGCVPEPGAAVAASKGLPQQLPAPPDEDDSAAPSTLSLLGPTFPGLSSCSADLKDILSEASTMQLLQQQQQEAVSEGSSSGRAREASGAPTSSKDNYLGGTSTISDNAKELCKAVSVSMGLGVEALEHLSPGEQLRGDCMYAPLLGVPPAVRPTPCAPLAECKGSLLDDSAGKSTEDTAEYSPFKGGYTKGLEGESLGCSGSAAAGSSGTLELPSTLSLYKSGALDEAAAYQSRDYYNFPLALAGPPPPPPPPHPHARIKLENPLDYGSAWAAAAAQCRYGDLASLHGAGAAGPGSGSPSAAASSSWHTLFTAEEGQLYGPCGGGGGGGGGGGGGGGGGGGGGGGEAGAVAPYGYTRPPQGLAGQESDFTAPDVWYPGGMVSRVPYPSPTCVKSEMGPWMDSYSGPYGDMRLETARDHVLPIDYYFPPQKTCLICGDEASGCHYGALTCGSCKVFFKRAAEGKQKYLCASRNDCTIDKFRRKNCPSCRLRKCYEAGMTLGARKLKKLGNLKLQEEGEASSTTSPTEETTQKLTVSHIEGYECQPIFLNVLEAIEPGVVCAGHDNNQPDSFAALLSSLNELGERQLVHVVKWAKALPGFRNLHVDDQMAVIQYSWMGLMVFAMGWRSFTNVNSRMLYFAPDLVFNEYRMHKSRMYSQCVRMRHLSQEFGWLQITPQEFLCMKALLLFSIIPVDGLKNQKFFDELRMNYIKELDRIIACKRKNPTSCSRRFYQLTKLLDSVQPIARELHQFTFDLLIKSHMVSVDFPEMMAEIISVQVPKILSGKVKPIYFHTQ
Excerpt: U.S. Tox21 Program National Center for Advancing Translational Sciences [NCATS] NIH Chemical Genomics Center [NCGC] U.S. Environmental Protection Agency [EPA] National Institutes of Environmental Health Sciences [NIEHS] National Toxicology Program [NTP] U.S. Food and Drug Administration [FDA] Tox21 Assay Overview: Androgen receptor (AR) is an important member of the nuclear receptor family. Its signaling plays a critical role in AR-dependent prostate cancer and other androgen related diseases. Considerable attention has been given in the past decades to develop methods to study and screen for the environmental chemicals that have the potential to interfere with metabolic homeostasis, reproduction, developmental and behavioral functions. Therefore AR binding assay for screening androgen antagonists can be used to identify potential endocrine disruptors. MDA-kb2 cells (from ATCC, deposited by Wilson et al.) were used to screen for AR inhibitors against Tox21 compound libraries. These cells are human breast carcinoma cells that were stably transfected with a luciferase reporter gene under control of the MMTV promoter that contains response elements for both androgen receptor (AR) and glucocorticoid receptor (GR). The current screening for identification of AR inhibitors against Tox21 libraries used lower concentration (0.5 nM) of R1881 as a stimulator.
Tox21 Assay Protocol Summary: MDA-kb2 cells (cells cultured without CO2) were dispensed at 3,000 cells/well in 4 uL of culture medium into white wall/solid-bottom 1536-well plates (Corning Life Sciences, Corning, NY) using a Multidrop Combi (ThermoFisher Scientific, Waltham, MA) dispenser. After the assay plates were incubated at a 37C and 0% CO2 for 5 hr, 23 nL of compounds dissolved in DMSO, positive controls or DMSO only was transferred to the assay plate by a Pintool station (Kalypsys, San Diego, CA). The transfer of compounds was followed by the addition of 1 uL of 0.5 nM (final concentration) agonist (R1881)/culture medium using a Flying Reagent Dispenser (FRD, Aurora Discovery, San Diego, CA). The plates were incubated at 37C and 0% CO2 for 16 hr. For luciferase reporter gene assay, 4 uL of ONE-Glo reagent (Promega Corporation, Madison, WI) was added to each well using the FRD and after 30 min incubation at room temperature luminescence intensity was measured using ViewLux plate reader (PerkinElmer, Shelton, CT).
% is scaled to controls: 0 for no effect and ±100 for the full control effect; potency is read from the fitted curve at half-maximal effect.

Row | Compound | Potency | activity, negative = inhibition
1 | O=C(Oc1ccccc1)c1ccccc1C(=O)Oc1ccccc1 | 54.5 µM (active) | –
2 | C=CC(=O)OCC(CO)(COC(=O)C=C)COC(=O)C=C | 5.46 µM (active) and 12.2 µM (active) | –
3 | Cc1cc(O)c(Cl)c(C)c1Cl | – | -22.7% (inactive)
4 | O=c1[nH]sc2cc(Cl)ccc12 | 0.001 µM (active) | –
5 | COC(=O)c1cc(Cl)ccc1OC | – | 0.242% [at 42.5 µM] (inactive)
6 | CCCC(=O)OC[C@@H](OC(=O)CCC)[C@@H](OC(=O)CCC)[C@H](Cn1c2nc(=O)[nH]c(=O)c-2nc2cc(C)c(C)cc21)OC(=O)CCC | 16.8 µM (active) | –
7 | CC(C)(C)CC(C)(C)c1ccc(O)c(Cc2ccc(Cl)cc2Cl)c1 | 29.8 µM (active) | –
8 | Cc1cc(O)c(C(C)(C)C)cc1Sc1cc(C(C)(C)C)c(O)cc1C | 24.3 µM (active) | –
9 | Nc1cc(C(F)(F)F)ccc1S | – | -1.65% [at 42.5 µM] (inactive)
10 | O=C1c2c(O)ccc(Nc3ccc(CCO)cc3)c2C(=O)c2c([N+](=O)[O-])ccc(O)c21 | 54.5 µM (active) | –
11 | CCCCCCCCCCCC(=O)NCCCN(C)C | 68.6 µM (active) | –
12 | O=C(O)c1ccc(Cl)c(Cl)c1 | – | 2.32% (inactive)
13 | COc1cc(-c2nc(NC(=O)c3cc4cc(C)cc(C)c4n3CC(=O)O)sc2CCC2CCCCC2)c(OC)cc1Cl | 56 µM (active) | –
14 | CCCCCOc1ccccc1/C(=C\SC)n1ccnc1 | 21.1 µM (active) | –
15 | O=S1(=O)CC(Cl)(Cl)C(Cl)(Cl)C1 | 5.45 µM (active) | –
16 | Oc1cc2ccccc2c2ccccc12 | 10.9 µM (active) | –
17 | COc1ccc(C(=O)/C(Br)=C\C(=O)O)cc1 | 48.6 µM (active) | –
18 | Cc1onc(-c2c(Cl)cccc2Cl)c1C(=O)N[C@@H]1C(=O)N2[C@@H]1SC(C)(C)[C@@H]2C(=O)O | – | 11.1% [at 42.5 µM] (inactive)
19 | Oc1ccc(C2(c3ccc(O)cc3)CC3CC2C2CCCC32)cc1 (stereo not given) | 52.3 µM (active) | –
20 | Oc1cccc(-c2c3nc(c(-c4cccc(O)c4)c4ccc([nH]4)c(-c4cccc(O)c4)c4nc(c(-c5cccc(O)c5)c5ccc2[nH]5)CC4)C=C3)c1 | 29.8 µM (active) | –

Row | Compound | Potency | activity, negative = inhibition
21 | CCCCCCCCCCCCCCCCCC[N+](C)(C)C | 27.4 µM (active) | –
22 | CN(C)c1ccc(C2(c3ccc(N(C)C)cc3)OC(=O)c3cc(N(C)C)ccc32)cc1 | – | -4.63% (inactive)
23 | N#CSc1ccc(N)c([N+](=O)[O-])c1 | 30.8 µM (active) | –
24 | CC(C)(C)C1CCC(CC2=C(O)c3ccccc3C(=O)C2=O)CC1 (stereo not given) | 8.41 µM (active) | –
25 | C[C@@H]1C[C@H]2[C@@H]3CCC4=CC(=O)C=C[C@]4(C)[C@@]3(Cl)[C@@H](O)C[C@]2(C)[C@@]1(OC(=O)c1ccco1)C(=O)CCl | – | 196% [at 42.5 µM] (inactive)
26 | CC(C)(C)C(=O)OCOC(=O)C1N2C(=O)CC2S(=O)(=O)C1(C)C (stereo not given) | – | 7.18% [at 42.5 µM] (inactive)
27 | Cc1cc(O)c2ccccc2c1O | 11.9 µM (active) | –
28 | Cc1nc(-c2ccc3c(c2)CCN(CCC2CCC(NC(=O)/C=C/c4ccc(F)cc4)CC2)CC3)no1 (stereo not given) | – | -1.33% [at 42.5 µM] (inactive)
29 | CC[C@H](c1ccc(O)cc1)[C@@H](CC)c1ccc(O)cc1 | 15.4 µM (active) and 26.6 µM (active) | –
30 | CCCCCCOC(=O)c1ccc(O)cc1 | inactive | –
31 | O=C1C=CC(=O)N1 | – | -98.7% (inactive)
32 | CCOC(=O)c1nc(C(Cl)(Cl)Cl)n(-c2ccc(Cl)cc2Cl)n1 | 61.1 µM (active) | –
33 | ON=C1CCCC1 | 63.3 µM (active) | –
34 | CCCCCCCCCCCCCC[P+](CCCC)(CCCC)CCCC (tested in a mixture with another compound) | 1.94 µM (active) | –
35 | CCN(Cc1cccnc1)C(=O)c1cccc(Cl)c1[C@]1(C)C(=O)N(Cc2ccc(OC)cc2OC)c2ccc(Cl)cc21 | 57.1 µM (active) | –
36 | CCCCCCCCCCC=O | – | 1.02% (inactive)
37 | Fc1ccc([C@@H]2CCNC[C@H]2COc2ccc3c(c2)OCO3)cc1 | – | -15.8% [at 42.5 µM] (inactive)
38 | O=C(c1ccc(O)cc1O)c1ccc(O)cc1O | 3.07 µM (active) and 3.06 µM (active) | –
39 | Cc1ccc(O)c2ncccc12 | 10.6 µM (active) | –
40 | Cc1c(C)c2c(c(C)c1O)CCC(C)(COc1ccc(CC3SC(=O)NC3=O)cc1)O2 (stereo not given) | 54.5 µM (active) and inactive | –

Source: PubChem BioAssay (Tox21)
